Screening data deposited in PubChem BioAssay by The Scripps Research Institute Molecular Screening Center.
DAX1 inh-1: DAX1 (NR0B1) inhibitors, primary screen, cell-based, HEK293, Gal4-DAX1, luciferase luminescence | Nuclear receptor subfamily 0 group B member 1 (Homo sapiens), P51843 | HEK293 Gal4-DAX1 luciferase reporter | inhibition, % at 6.75 µM | 340,000 tested, 0.99% active | AID 504766, 2011;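 active = inhibition above the mean over all tested compounds plus 3 SD, cut at about 4.2% in these data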;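 also: 0% = DAX1-transfected cells with DMSO and 100% = empty-vector control cells with DMSO; inhibition shows as a rise in luminescence from relieved DAX1 repression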
Target sequence (P51843 207-470 limits assumed): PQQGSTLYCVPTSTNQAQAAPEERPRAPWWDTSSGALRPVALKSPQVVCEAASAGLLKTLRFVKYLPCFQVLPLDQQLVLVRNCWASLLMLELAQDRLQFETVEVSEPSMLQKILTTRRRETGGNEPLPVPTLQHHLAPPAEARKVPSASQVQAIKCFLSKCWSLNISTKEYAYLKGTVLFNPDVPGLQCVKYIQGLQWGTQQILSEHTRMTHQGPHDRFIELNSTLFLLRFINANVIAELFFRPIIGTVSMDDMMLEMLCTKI
hcDAF12 agonist: H. contortus DAF-12 nuclear receptor activators, primary screen, cell-based, luminescence, HEK293, lit1-tk-luc reporter; HEK293 hcDAF-12 lit1-tk-luc reporter; 0% DMSO, 100% Δ7-dafachronic acid; activation, % at 6.8 µM; 370,000 tested, 1.4% active; AID 652067, 2013;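 active = activation above the mean of all tested compounds plus 3 SD, cut at about 5.5% in these data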;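 also: 100% = response to 3 µM Δ7-dafachronic acid high control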
hgDAF12 agonist: H. glycines DAF-12 receptor agonists, primary screen, cell-based, luminescence, HEK293, GAL4 fusion, UAS-luciferase; Nuclear hormone receptor DAF-12 (Heterodera glycines), GAL4 fusion; HEK293 GAL4-hgDAF12 UAS-luciferase reporter, agonist luminescence; normalized to butyrate control; activation, % at 6.8 µM; 370,000 tested, 1.8% active;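 active = activation above a cutoff set at the mean of all screened compounds plus 3 SD, cut at about 10% in these data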;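 also: 0% = DMSO wells and 100% = sodium butyrate wells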
AHR activator: AHR activators, primary screen, cell-based, luminescence, luciferase reporter, human; AHR-responsive luciferase reporter cells; activation, % at 5 µM; 320,000 tested, 2.5% active; in the data active = activation above about 47%;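 also: 0% = vehicle wells and 100% = reference agonist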
DAX1 inh-2: DAX1 (NR0B1) inhibitors on StAR promoter, primary screen, cell-based, luminescence, SF-1 (NR5A1), full-length DAX-1; HEK293T StAR-luciferase reporter, SF-1/DAX-1 repression relief; inhibition, % at 6.8 µM; 370,000 tested, 1.1% active;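 active = inhibition above the mean over all tested compounds plus 3 SD, cut at about 3.6% in these data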;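 also: 0% = DAX-1 cells with DMSO and 100% = cells lacking DAX-1 with DMSO; higher inhibition means more luminescence from relief of DAX-1 repression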
ssDAF12 agonist: S. stercoralis DAF-12 nuclear receptor activators, primary screen, cell-based, luminescence, HEK293, GRIP1 co-expression, lit1-tk-luc. HEK293 ssDAF-12/GRIP1 lit1-tk-luc reporter; % of 3 µM dafachronic acid response. Nuclear hormone receptor DAF-12 (Strongyloides stercoralis). AID 652126, 2013. 370,000 tested, 1% active. activation, % at 6.8 µM;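 active = activation above the mean over all tested compounds plus 3 SD, cut at about 0.9% in these data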;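 also: 0% = DMSO-only wells and 100% = 3 µM delta7-dafachronic acid wells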
The depositor's hits bear a star; nt = not tested or not shown. An excerpt weighted towards active compounds, which were near 5.7% of everything screened.

SMILES | DAX1 inh-1 | hcDAF12 agonist | hgDAF12 agonist | AHR activator | DAX1 inh-2 | ssDAF12 agonist
CCN(CC)CCNC(=O)c1cn(CC)c2cc(N3CCN(C)CC3)c(F)cc2c1=O | -0.1 | 1.4 | 3.1 | 2.4 | 0.2 | -0.5
Cn1ccsc1=NC(=O)c1ccc(Cl)c([N+](=O)[O-])c1 | 0.7 | 1.3 | -1.7 | 68.0* | 0.1 | -1.3
CCOC(=O)C(=CNNc1c(C)csc1C(=O)OC)C(=O)OCC | 0.5 | 6.3* | -0.8 | 14.5 | -0.4 | -0.4
CCOc1ccc(CN(CCO)CCO)cc1C(=O)OC | 0.1 | -0.2 | 1.0 | -0.6 | 0.1 | -1.3
CC(C)n1cnc2c(Nc3cccc(Cl)c3)nc(NCCCO)nc21 | -2.3 | -2.6 | -2.9 | 68.9* | -1.8 | -2.3
Cc1cccc(Nc2nc(N)nc(CSc3nccn3C)n2)c1 | 0.6 | 1.4 | 6.2 | 75.2* | 1.1 | -0.6
COC(=O)Cn1c(=O)oc2ccc(C)cc21 | -0.3 | 0.1 | -0.7 | -0.9 | -0.5 | -1.6
N#Cc1c(C(F)(F)F)cc(-c2ccc(Cl)c(Cl)c2)nc1SCCN1CCOCC1 | 0.9 | nt | nt | 64.9* | nt | nt
CCOC(=O)c1c(CC(C)C)csc1/N=C/C1C(=O)CC(C)(C)CC1=O | 5.5* | -1.9 | -1.6 | -0.6 | 0.0 | -1.2
COC(=O)c1c(C(=O)OC)c2ccncn2c1Cl | -0.5 | -1.4 | 1.5 | 74.0* | -0.2 | -1.3
O=C(COC(=O)/C=C/c1ccccc1[N+](=O)[O-])NCC(F)(F)F | 3.4 | 4.1 | 3.0 | 8.6 | -0.4 | -1.0
Cc1csc(SCC(=O)Nc2ccc(C)c(F)c2)n1 | 0.2 | -0.1 | 4.6 | 3.0 | 1.2 | -0.6
Cc1cccn2c(CN3CCNC(=O)CC3)c(C(=O)N(C)CCc3ccccc3)nc12 | 0.6 | 0.1 | 2.0 | 0.3 | -1.4 | -1.9
Cn1c(-c2ccccc2)c(Sc2ccccc2)c2cc(-c3ccc4[nH]ccc4c3)ccc21 | nt | 0.6 | 2.0 | nt | -0.1 | -1.0
Cc1nc2c(-c3ccc(Cl)cc3)cnn2c2c1CCC2 | -0.2 | 3.1 | 3.4 | 74.5* | -0.1 | 2.1*
CC(C)NC(=O)c1nc2ccccc2s1 | -0.9 | 2.7 | 0.7 | 8.0 | 0.1 | 3.2*
Cc1csc(SCC(=O)Nc2cc([N+](=O)[O-])ccc2F)n1 | 0.3 | -2.0 | 3.7 | 1.0 | -1.0 | -1.3
Cn1nc(C2CC2)cc1NC(=O)C1(C)CCN1C(=O)CCc1ccccc1 (centres undefined) | nt | 0.2 | 0.1 | nt | 1.6 | -1.1
O=C(CCC(=O)c1ccc(F)cc1)Nc1ccccc1Cl | 2.0 | -1.3 | 1.9 | -5.8 | 0.0 | -1.9
C/C(=N\NC(=O)c1nnn(-c2nonc2N)c1CN1CCc2ccccc21)c1ccccc1O | 0.2 | 5.6* | 0.0 | 8.9 | -0.2 | -0.8
S=c1[nH]nc(-c2ccco2)n1-c1ccccc1Cl | -0.8 | 0.5 | 2.9 | 0.8 | 4.3* | 0.3
CSc1ncc(Cl)c(C(=O)C(C#N)c2nc3c(C)cc(C)cc3c(=O)[nH]2)n1 (centres undefined) | 2.2 | 0.2 | 0.1 | 2.3 | 0.4 | -1.7
CSc1ccc(CN2CCC(Oc3ccc(C(=O)N4CCCC4)cc3)CC2)cc1 | -0.9 | -1.8 | 0.1 | 1.3 | -2.3 | -1.4
CN(C)c1ccc(NC(=O)c2ccc(COc3cccc(Cl)c3)o2)cc1 | 1.1 | 1.7 | 3.8 | 70.5* | 0.9 | -1.4
CC1(C)CNC(=O)c2sc(N3CCCCC3)nc2C1 | 5.6* | 0.0 | 1.0 | 3.2 | 0.0 | -0.2
